Source: PubChem BioAssay (several laboratories)
A selection: hits, their analogues and other compounds. The true share with any hit is near 5.2%.
NR3A LBD binder: NR3A (human) ligand-binding domain modulation; NR3A LBD differential scanning fluorimetry, Tm shift; 0% = protein alone, 100% = glycine-bound protein; Tm shift relative to glycine control, % at 25 µM; 340,000 tested, 2.5% active; AID 1259313;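 active = melting temperature shift of at least 10% of the positive control shift, at one fixed dose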
Vif inh: blocks HIV Vif function. inhibition, % at 7.49 µM. 340,000 tested, 0.35% active. HEK293T cells, Vif self-association by quenched fluorescence, imaging, 24 h; in the data active = inhibition above about 50%, passing the limit was not always enough; inconclusive = no clear call, values can overlap the other calls; inactive = below about 31%
SKN-1 block: blocks SKN-1 activity in C. elegans; C. elegans VP596 Pgst-4::GFP/RFP ratio, acrylamide-induced, 24 h; inhibition, % at 21.8 µM; 360,000 tested, 0.49% active;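 active = interference check ratio from 0.5 to 1.5 plus GFP to RFP signal ratio inhibition reaching or exceeding a fixed threshold, cut at about 30% in these data, passing the limit was not always enough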
NadD block: inhibitors of Staphylococcus aureus NadD; purified NadD enzyme, colorimetric absorbance read-out; 360,000 tested, 0.78% active; inhibition, % at 20 µM; in the data active = inhibition above about 26%
esBAF inh: SWI/SNF esBAF complex inhibition; mouse ES cells, Bmi1-luciferase knock-in reporter, 24 h; 100% = twice the neutral-well signal; 350,000 tested, 2% active; reporter increase, % at 12.5 µM; in the data active = activation above about 40%; inconclusive = no clear call, values can overlap the other calls;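 also: a rise in the Bmi1 reporter signal indicates esBAF inhibition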
SMARCA2 act: activators of SMARCA2 function. AID 652017. activation, % at 9.1 µM. 370,000 tested, 1% active. MG213 cells, MMTV-luciferase reporter, dexamethasone, overnight; in the data active = activation above about 7.8%
Ring1 derepress: confirmation of esBAF inhibitors: Ring1 de-repression in mouse ESCs. fold change at 33 µM. shares compounds with esBAF inh. mouse ESC E14, Ring1 mRNA RT-qPCR fold change. 550 tested, under 10 active;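 active = Ring1 gene expression raised more than 2-fold over untreated cells in both replicates at either tested dose; inconclusive = only one replicate above 2-fold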;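 also: Ring1 transcript normalised to actin housekeeping signal by TaqMan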
esBAF Fgf4 qPCR: confirmation of esBAF inhibitors: Fgf4 repression in mouse ESCs | mouse ESC E14, Fgf4 mRNA qPCR fold change; hits give low values | Fgf4 expression fold change at 33 µM | shares compounds with esBAF inh | 550 tested, 4% active;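 active = Fgf4 expression under 0.8 fold of control in both repeat measurements at one or both tested doses; inconclusive = under 0.8 fold in just a single repeat measurement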;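 also: Fgf4 transcript normalised to actin in duplex TaqMan qPCR; cells exposed to compound for 24 h before lysis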
esBAF Bmi1 qPCR: de-represses Bmi1 in mouse ESCs, confirming esBAF inhibition | shares compounds with esBAF inh | mouse ESE14 ES cells, Bmi1 mRNA qPCR fold; hits give high values | fold change at 33 µM | 550 tested, under 10 active | AID 743180;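 active = Bmi1 expression fold change above 6 at either tested concentration, seen in replicate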;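 also: higher fold means more Bmi1 de-repression and stronger esBAF inhibition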
A549 cytotox: A549 cell cytotoxicity; shares compounds with esBAF inh; plate reader; cell viability change % (negative = cytotoxic), % at 25 µM, hits read low; 550 tested, under 10 active; call rule not given here
HepG2 tox SP: HepG2 cell cytotoxicity at single point. shares compounds with esBAF inh. plate reader; hits give low values. activity change, negative = inhibition, % at 25 µM. 550 tested, 4% active; in the data active = activity change below about -50%
HEK293 tox SP: cytotoxicity in HEK293 cells | shares compounds with esBAF inh | plate reader | activity change, negative = inhibition, % at 25 µM, hits read low | 550 tested, 3% active | AID 743190; in the data active = activity change below about -38%, passing the limit was not always enough
Large screens that a line does not name were inactive (follow-up assays come after a bar, where shown).

CC(=O)Nc1ccc(CNc2nc3cc(-c4ccsc4)sc3c(=O)n2C)cc1	esBAF inh 78.4 (no result: NR3A LBD binder) | Ring1 derepress inactive | esBAF Fgf4 qPCR inactive | esBAF Bmi1 qPCR inactive | A549 cytotox inactive | HepG2 tox SP inactive | HEK293 tox SP inactive
CC(=O)Nc1ccc(CNc2nc3cc(-c4ccc(F)cc4)sc3c(=O)n2C)cc1	esBAF inh 67.8 (no result: NR3A LBD binder) | Ring1 derepress inactive | esBAF Fgf4 qPCR inactive | esBAF Bmi1 qPCR inactive | A549 cytotox inactive | HepG2 tox SP inactive | HEK293 tox SP inactive
C[C@H](CO)N1C[C@H](C)[C@H](CN(C)C(=O)Nc2ccccc2)Oc2ccc(NC(=O)Nc3ccccc3)cc2CC1=O	none (no result: NR3A LBD binder, Vif inh, SKN-1 block, NadD block, SMARCA2 act)
COc1cc(CNc2ccc(S(N)(=O)=O)cc2)ccc1OCc1ccccc1F	esBAF inh 96.0 | Ring1 derepress inactive | esBAF Fgf4 qPCR inactive | esBAF Bmi1 qPCR inactive | A549 cytotox inactive | HepG2 tox SP inactive | HEK293 tox SP inactive
COc1ccc(NC(=O)Nc2cccc(C)n2)cc1	esBAF inh 66.4 | Ring1 derepress inactive | esBAF Fgf4 qPCR inactive | esBAF Bmi1 qPCR inactive | A549 cytotox inactive | HepG2 tox SP inactive | HEK293 tox SP inactive
Cc1ccc(NC(=O)CSCC(=O)N2CCN(C(=O)c3ccco3)CC2)cc1	none
COc1ccc(S(=O)(=O)N2CCN(Cc3cccc(OC)c3)CC2)cc1	none
c1ccc(CCNc2ccc3c(c2)Cc2ccccc2-3)nc1	esBAF inh 82.2 | Ring1 derepress inactive | esBAF Fgf4 qPCR inconclusive | esBAF Bmi1 qPCR inactive | A549 cytotox inactive | HepG2 tox SP inactive | HEK293 tox SP inactive
COc1ccc(-c2cc3ccccc3s2)cc1[C@H]1[C@H]2C=CC[C@@H](C)[C@@H]2C(=O)N1Cc1ccccc1	esBAF inh 50.2 | Ring1 derepress inactive | esBAF Fgf4 qPCR inactive | esBAF Bmi1 qPCR inactive | A549 cytotox inactive | HepG2 tox SP inactive | HEK293 tox SP inactive
C[C@@H]1CN([C@H](C)CO)C(=O)c2cc(NC(=O)CCN3CCOCC3)ccc2O[C@@H]1CN(C)Cc1ccc(Cl)c(Cl)c1	none (no result: NR3A LBD binder, Vif inh, SKN-1 block, NadD block, SMARCA2 act)
Cc1ccc(Nc2nc(Cl)nc(NC(C)(C)C)n2)cc1	esBAF inh 76.7 | Ring1 derepress inactive | esBAF Fgf4 qPCR inconclusive | esBAF Bmi1 qPCR inactive | A549 cytotox inactive | HepG2 tox SP inactive | HEK293 tox SP inactive
O=C(c1ccccc1)c1ccc2ccccc2c1	esBAF inh 74.7 | Ring1 derepress inactive | esBAF Fgf4 qPCR inactive | esBAF Bmi1 qPCR inactive | A549 cytotox inactive | HepG2 tox SP inactive | HEK293 tox SP inactive
Cc1cc2oc(=O)cc(CN3CCN(c4ccccc4)CC3)c2cc1Cl	none (no result: NR3A LBD binder)
COc1ccc(N/C(C)=C/C(=O)c2ccccc2)cc1	none (no result: esBAF inh)
CC(C)CC(=O)Nc1ccc(Oc2ccc(NC(=O)CC(C)C)cc2)cc1	none (no result: Vif inh, esBAF inh)
O=C(CSc1ccccc1)Nc1nc2ccccc2[nH]1	none (no result: esBAF inh)
CC(C)Cc1cc(C(=O)Nc2ccc(Br)cc2)no1	esBAF inh 69.3 | Ring1 derepress inactive | esBAF Fgf4 qPCR inactive | esBAF Bmi1 qPCR inactive | A549 cytotox inactive | HepG2 tox SP inactive | HEK293 tox SP inactive
